Tg IFNy HTS – inhibitors of Toxoplasma gondii growth with IFN-gamma. Toxoplasma gondii growth in IFN-gamma-treated host cells; active compounds read low. activity change, negative = inhibition, % (concentration not given with the values). 69,000 compounds, 3.8% hits. AID 1259416; in the data active = activity change below about -70%, passing the limit was not always enough;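 also: host cells are HeLa cells infected with Toxoplasma gondii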
Large screens that a line does not name were inactive; ! = a repeat was not active. This is one part of a sample in which hits are shown more often than they occur.

COc1ccccc1CNC1=NCCNC12CCN(S(=O)(=O)c1ccc(Cl)s1)CC2	none
COc1ccc(OC)c(Nc2ncnc3ccc(Br)cc23)c1	none
C=CCN1CCC2(CC1)CC(NC(=O)c1cnc[nH]1)c1ccccc1O2 (centres undefined)	none
O=C(NCC1CCCO1)c1ccc(-c2ccccc2)cc1 (centres undefined)	none
COc1ccc(C(O)C(=O)N2CCC(O)(CO)CC2)cc1 (centres undefined)	none
COc1ccc(F)c(CN2CCCC(O)(CN3CCN(C(C)=O)CC3)C2=O)c1 (centres undefined)	none
CNCC[C@@H](Oc1ccccc1C)c1ccccc1	none
CC(C)C#Cc1ccc([C@@H]2[C@@H](C#N)N(C(=O)c3cccc(F)c3)[C@@H]2CO)cc1	none
Cc1cc(Nc2ccc(Br)cc2)nc(-c2ccccc2O)n1	Tg IFNy HTS -84.9
CSc1sc(-c2ccn[nH]2)c(-c2ccccc2)c1C#N	Tg IFNy HTS -85.1
CC(=O)c1ccc(-c2ccccc2OC(F)(F)F)o1	none
O=C(NC1CCCCC1)NC1CCCCC1	none
Cc1ccc2c(c1)NC1(CCN(S(=O)(=O)c3ccccc3F)CC1)c1cccn1-2	none
CCCCCCSc1ncc(C#N)c(N)n1	none
CCOC(=O)C1CCCN(C(=O)c2ccc(-c3nc(CN4CCc5ccccc54)c(C)o3)cc2)C1 (centres undefined)	none
COc1ccc(-c2nnc(-c3nc(NCc4ccccc4)c4ccccc4n3)o2)cc1	none
N#C[C@@H]1[C@@H](c2ccccc2)[C@@H](CO)N1S(=O)(=O)c1cccc(F)c1	none
C[C@@H](NC(=O)C[C@H]1CC[C@@H]2[C@@H](COc3ccc(NS(=O)(=O)c4ccc(Cl)cc4)cc3C(=O)N2C)O1)c1ccccc1	Tg IFNy HTS -89
O=C1CCC2(CCC(NCc3ccccn3)CC2)N1 (centres undefined)	none
COc1ccc(S(=O)(=O)N(C)C[C@H]2OCCCC[C@@H](C)Oc3ccc(NC(=O)Cc4ccccc4)cc3C(=O)N([C@@H](C)CO)C[C@@H]2C)cc1	none
Nc1nc2ccc(OC(F)(F)F)cc2s1	Tg IFNy HTS -94!
CCOC(=O)c1cnc2c(c(C)nn2C)c1Sc1nnc(SC)s1	none
CCOc1ccc(CNC(=O)c2nnn(Cc3nc(-c4cccc(C)c4)oc3C)c2C)cc1	none
COCCC(=O)Nc1ccc(-c2nc(Cn3cccn3)c(C)o2)cc1	none
COc1ccccc1CNC(=O)CC1N=C2c3ccccc3N=C(SCc3cc(=O)n4ccccc4n3)N2C1=O (centres undefined)	none
CSc1cc(C(F)(F)F)cc(SC)c1SC	none
CN1CCN(c2ccc(OC(F)(F)F)c(Nc3ncc4c(n3)-c3c(c(C(N)=O)nn3CCO)CC4)c2)CC1	Tg IFNy HTS -81
Cc1ccc(C)c(-c2[nH]ncc2CN(C)Cc2cnn(C)c2C)c1	none
C[C@@H]1CCCCO[C@@H](CN(C)Cc2ccc(Cl)c(Cl)c2)[C@@H](C)CN([C@@H](C)CO)C(=O)c2cc(NS(=O)(=O)c3cccs3)ccc2O1	none
CC(=O)N1CCOCC2(CCCN(c3ncc(C)cn3)C2)C1 (centres undefined)	none
Cc1onc(-c2ccccc2)c1C(=O)Nc1c(O)c2cccc(C)c2oc1=O	none
CN1CCN(C(=O)c2cc3ccc(-c4cccc(Cl)c4)cn3c2-c2cocn2)CC1	none
CC(=O)N1CCN2CC(C(=O)O)CN(Cc3ccco3)CC2C1 (centres undefined)	none
COc1c(O)cc2oc3cc(O)c(CC=C(C)C)c(O)c3c(=O)c2c1CC=C(C)C	Tg IFNy HTS -71
Cc1cc(C)c2c(=O)nc(SCc3nc(-c4ccccc4C)oc3C)n(C3CC3)c2n1	none
O=C(Cn1c(=O)ccc2cc(S(=O)(=O)N3CCCC3)ccc21)Nc1ccc(F)cc1	none
Clc1nc2ccccc2c2[nH]c3ccccc3c12	Tg IFNy HTS -95
Clc1ccc(C(Cn2ccnc2)OCc2c(Cl)cccc2Cl)c(Cl)c1 (centres undefined)	none
O=C(C1CCC2(CCN(Cc3ccccn3)CC2)O1)N1CCCC1 (centres undefined)	none
COc1cccc(NC(=O)N[C@H]2C=C[C@@H](CC(=O)NCc3ccncn3)O[C@@H]2CO)c1	none
O=C(CN1C(=O)CCc2cc(S(=O)(=O)N3CCCCC3)ccc21)Nc1cccc(Cl)c1	Tg IFNy HTS -88.4
CCOC(=O)Nc1ccc2c(c1)NC(=O)CC2c1cc(C(C)C)no1 (centres undefined)	none
Cc1ccc(C2(O)CCN(C(=O)c3ccc(CC4CCCNC4)cc3)CC2)nc1 (centres undefined)	none
CCOC(=O)c1sc(-c2ncc(C(F)(F)F)cc2Cl)nc1C	none
COC(=O)c1sccc1S(=O)(=O)N1CCN(c2ncnc3c(C)csc23)CC1	Tg IFNy HTS -85
Cc1cc(C)c2c(=O)n(Cc3nc(-c4ccc(OC(C)C)cc4)oc3C)c(=O)n(-c3ccccc3)c2n1	none
Cc1ccc(C2c3[nH]c4ccccc4c3CCN2C(=O)CCc2ccccc2)cc1 (centres undefined)	Tg IFNy HTS -80
Oc1[nH]c2ccccc2c1N=Nc1ccccc1	none
CCOC(=O)c1nc(N2CCc3ccccc32)c2ccccc2n1	none
COC(=O)[C@@H]1[C@@H](CO)[C@@H]2Cn3c(ccc(-c4ccccc4OC)c3=O)[C@@H]2N1C(=O)c1cnccn1	none
CN(Cc1ccncc1)C1COC2(CCN(c3ncccn3)CC2)C1 (centres undefined)	none
Cn1cc(CN2CCCC(C(=O)c3ccc4c(c3)OCO4)C2)c2ccccc21 (centres undefined)	none
CC(Cn1cnc2c3cc(F)ccc3n(CC(=O)NC3CCCC3)c2c1=O)c1ccccc1 (centres undefined)	Tg IFNy HTS -101.6
CN1CCc2ccccc2Cc2[nH]c3ccccc3c2CC1	none
CN(C)c1ccc(C(=O)NCCCCCCC(=O)NO)cc1	Tg IFNy HTS -88.4!
CCN1CCCn2c(nc(CNC(=O)c3cccn3C)cc2=O)C1	none
COc1cccc(C(=O)Nc2ccc(C)cc2-c2ccccc2CO)c1	none
COc1ccc(NC(=O)Cn2c(=O)ccc3cc(S(=O)(=O)N4CCC(C)CC4)ccc32)cc1OC	none
CCOc1ccccc1C(=O)Nc1ccc(S(=O)(=O)Nc2cc(C)on2)cc1	none
Cc1ccc(C)c(S(=O)(=O)Nc2ccc3c(c2)CCC(=O)N3CC(C)C)c1	none
CCO[C@H]1CN(S(=O)(=O)c2ccccc2)[C@H]2COC[C@@H]12	none
CN(C)C(=O)c1cccc(-c2ccc(C3[C@H]4CNC[C@@H]3N4Cc3ccccc3C(F)(F)F)cc2)c1 (some centres undefined)	none
Cc1cc(NC(=O)c2nnn(Cc3nc(-c4cccc(Cl)c4)oc3C)c2C)ccc1Br	none
CCN1c2ccccc2C(=O)NC12CCN(C(=O)Nc1ccccc1C)CC2	none
Cc1ccc(S(=O)(=O)Nc2ccc3c(c2)CCC(=O)N3CC(C)C)cc1Cl	Tg IFNy HTS -93
CN1c2ccc(-c3cccc(C#N)c3)cc2[C@@H]2[C@@H](CCN2C(=O)c2cccc(F)c2)[C@@H]1CO	none
Clc1ccccc1-c1nnc(Cc2cc(Br)sc2Br)o1	Tg IFNy HTS -90
CC(C)(C)c1ccc(NC(=S)NCCc2ccncc2)cc1	none

Screening results from PubChem BioAssay.
